Screens (PubChem BioAssay)
An excerpt weighted towards active compounds, which were near 7.5% of everything screened.
KinaseGlo FLuc = blocks Kinase-Glo luciferase, a counter-screen artifact | Kinase-Glo luciferase, ATP luminescence, 8 min | 200,000 tested, 0.28% active | Potency, µM (highest dose often 38.3 µM), for inactives: at the top dose activity change, negative = inhibition, hits mostly inhibitors; also: % is scaled to controls: 0 for no effect and ±100 for the full control effect; nearly all actives have a fitted effect of over 60% in size
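Kinase-Glo luciferase light output from ATP and luciferin was measured with 10 uM ATP, within the enzyme's linear range. Buffer: 50 mM imidazole pH 7.2, 50 mM KCl, 7 mM MgCl2, 0.01% Tween 20, 0.05% BSA; luminescence read after 8 min at ambient temperature.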
SMN2 splice up = enhancers of SMN2 splice variant expression | HEK293 SMN2-luciferase splicing reporter, luminescence, 30-36 h | Potency, µM (series often up to 46.1 µM), inactives show top-dose activity change, positive = activation, usual class: activators | 210,000 tested, 2.8% active; also: % of control where 0% means no effect; nearly all actives have a fitted effect of over 55% in size
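qHTS luciferase splicing reporter: luminescence rises when SMN2 exon 7 is included in transfected HEK293 cells. Compound exposure lasted 30-36 h at 37C, with 4.5 mM final sodium butyrate as control, followed by a ONE-Glo read.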
ELG1 genotox = induces genotoxicity in HEK293T cells with luciferase-tagged ELG1. HEK293T ELG1-luciferase reporter, luminescence, 16 h. Potency, µM (doses to about 46 µM), for inactives: top-dose activity change, positive = activation, hits mostly activators. 330,000 tested, 1.3% active. AID 504466; also: % of control where 0% means no effect; nearly all actives have a fitted effect of over 60% in size
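ELG1-luciferase HEK293T cells, 2,000/well; compound pinned in; 16 hr, 37 °C, 5% CO2; ONE-Glo, 30 min RT; luminescence on CCD imager.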
NPC1 prom act = activators of NPC1 promoter; 320,000 tested, 2.4% active; Potency, µM (series often up to 9.22 µM), without a hit: at the highest dose activation, most hits filed as activators; Huh7 NPC1 promoter luciferase reporter, 24 h; also: % of control where 0% means no effect; nearly all actives have a fitted effect of over 60% in size
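Cells: Huh7 expressing luciferase under the NPC1 promoter, 1500/well. Seeded 2 h, compound added, incubated 24 h at 37 °C. Luciferase reagent, 10 min ambient, then luminescence.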
Rab9 prom act = activators of Rab9 promoter; Huh7 Rab9 promoter-luciferase reporter, luminescence, 24 h; 320,000 tested, 2.8% active; Potency, µM (highest dose often 9.22 µM), for the others: at the top dose activation, negative = inhibition, usual class: activators; also: % of control where 0% means no effect; nearly all actives have a fitted effect of over 60% in size
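Using Huh7 cells stably transfected with Rab9 promoter–luciferase, compounds were incubated 24 h at 37 °C, 5% CO2; luciferase luminescence was read 10 min after reagent addition.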
FLuc counter = firefly luciferase modulation, counter-screen for miR-21 project | P08659 | AID 588342 | purified FLuc, Km substrates, luminescence inhibition | Potency, µM (highest dose often 57.5 µM), for the others: at the top dose activity change, negative = inhibition, actives largely listed as inhibitors | 360,000 tested, 6.9% active;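 also: plate controls were vehicle for no effect and reference inhibitor for full effect; nearly all actives have a fitted effect of over 55% in size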
Target sequence (P08659 whole entry, looked up): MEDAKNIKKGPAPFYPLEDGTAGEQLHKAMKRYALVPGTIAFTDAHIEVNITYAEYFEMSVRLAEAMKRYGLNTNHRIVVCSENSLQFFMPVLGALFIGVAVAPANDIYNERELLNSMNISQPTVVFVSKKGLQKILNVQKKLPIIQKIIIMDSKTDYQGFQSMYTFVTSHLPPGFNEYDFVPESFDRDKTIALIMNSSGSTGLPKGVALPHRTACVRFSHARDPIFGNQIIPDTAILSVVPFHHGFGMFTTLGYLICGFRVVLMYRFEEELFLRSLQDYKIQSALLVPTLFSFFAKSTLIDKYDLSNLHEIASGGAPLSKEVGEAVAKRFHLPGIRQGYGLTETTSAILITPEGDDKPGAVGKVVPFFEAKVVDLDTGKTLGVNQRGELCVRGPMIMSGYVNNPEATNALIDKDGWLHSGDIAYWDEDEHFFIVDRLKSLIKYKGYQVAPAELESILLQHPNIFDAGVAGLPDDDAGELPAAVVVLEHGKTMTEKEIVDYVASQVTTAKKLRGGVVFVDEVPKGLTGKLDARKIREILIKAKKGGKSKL
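Purified P. pyralis luciferase (10nM final) with 10uM D-luciferin and 10uM ATP (Km levels) in 50mM Tris acetate pH 7.5, 10mM Mg acetate, 0.01% Tween-20, 0.05% BSA; qHTS 6-point titration, ~60 µM downward; luminescence read.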
* = called active by the depositor; ? = inconclusive; . = no result shown; [ ] = another dose, or the depositor's remark. Calls follow the shape of the dose curve; as a rule, active = well fitted curve in the direction sought with a large enough effect; inconclusive = small, poorly fitted or top-dose-only effect, or another doubt; inactive = no such curve, though single readings can be large; an effect the other way counts as inactive or inconclusive. Potency is read from the fitted curve at half-maximal effect.

SMILES	KinaseGlo FLuc	SMN2 splice up	ELG1 genotox	NPC1 prom act	Rab9 prom act	FLuc counter
CCOC(=O)N1CCc2c(sc3c2c(=O)n(CCc2ccccc2)c(=O)n3CC(=O)Nc2ccc(C)cc2)C1	.	0%	.	.	.	1%
CNc1nc(-c2ccc3c(c2)CCN3C(=O)c2ccccc2F)c(C)s1	0%	.	1%	9%	11%	15µM*
CC1Sc2ccc(C(=O)Nc3ncccc3O)cc2NC1=O (stereo unspecified)	.	.	?	1.3µM*	0.89µM*	7.6µM*
CC1=C(C(=O)Nc2ccccc2C(=O)NCCCOC(C)C)SCCO1	.	.	-4%	2%	2%	3%
O=C(COC(=O)C1CCC1)NC(=O)c1ccccc1	.	.	-4%	1%	1%	?
N/C(=N\OC(=O)CCc1ccccc1)c1cccc(Br)c1	-4%	-6%	1%	-5%	0%	17µM*
Cc1c(-c2nc(-c3ccc(C(C)(C)C)cc3)no2)n(C)oc1=O	.	.	?	?	?	11µM*
O=C(NCCc1ccc(Cl)cc1)c1nnc(Cc2ccc(Cl)cc2Cl)o1	.	-4%	.	.	.	2%
N/C(=N\OC(=O)c1ccc(Cl)cc1)c1cccnc1	-23%	8%	8.9µM*	17%	3%	1.3µM*
C(=N\Nc1nc2ccccc2[nH]1)/c1ccc2c(c1)OCO2	-1%	13µM*	?	1.6µM*	2µM*	7.6µM*
COc1ccc(NC(=O)Nc2ccc3c(c2)CCC3)cc1	.	.	21µM*	?	?	-13%
NS(=O)(=O)c1ccc(CCNC(=O)c2coc3ccccc3c2=O)cc1	.	.	-1%	-4%	-3%	-1%
CC(C)=CC(=O)Nc1ccc2c(c1)OCO2	-27%	11µM*	.	.	.	11µM*
CCOc1ccccc1NC(=O)c1nnn(-c2ccc3c(c2)OCCO3)c1N	.	.	-2%	-4%	?	17µM*
Cn1c(CNC2CCCCC2)nc2ccccc21	-3%	0%	-1%	1%	-2%	4%
CC(C)CNC(=O)CSc1ccc(S(=O)(=O)N2CCN(C)CC2)cn1	.	.	-1%	-4%	-3%	-2%
N#C/C(=C\c1ccc(OC(=O)c2ccc(Cl)s2)cc1)c1nc2ccccc2[nH]1	2%	18µM*	?	21%	?	-2%
CC(C)c1ccc(O)c(NC(=S)NC(=O)c2ccc3c(c2)OCO3)c1	.	.	22%	2.2µM*	?	6.7µM*
O=C1c2ccccc2CCCC12N=NCC2c1cccc2ccccc12 (stereo unspecified)	-2%	-29%	-6%	-5%	1%	-1%
COc1ccc(C)cc1NC(=O)c1cn(C)c(=O)c2cc(OC)c(OC)cc12	.	5%	.	.	.	3%
Oc1ccc(/C=N/Nc2nn3cnnc3c3ccccc23)cc1	.	.	1%	?	2%	9.5µM*
C[C@H]1CN=C(N(C)C)N1CC1CCCCC1	.	.	0%	-3%	-1%	0%
CC(=O)c1cccc(OCC(O)CNCC2COc3ccccc3O2)c1 (stereo unspecified)	.	.	-2%	4%	3%	-1%
Cc1noc(C)c1-c1nccc(NCc2cccnc2)n1	-3%	30%	.	.	.	.
O=C(NC1CCCCC1)c1cc2nc3c(c(C(F)(F)F)n2n1)CCCC3	0%	35µM*	?	?	3.5µM*	24µM*
SMILES	KinaseGlo FLuc	SMN2 splice up	ELG1 genotox	NPC1 prom act	Rab9 prom act	FLuc counter
COc1c(O)ccc(/C=N/NC(=O)c2ccc3c(c2)OCCO3)c1[N+](=O)[O-]	.	.	?	?	?	2.7µM*
CCN1C(=O)[C@@H]2[C@H](C1=O)[C@@H]1C(=O)Nc3ccccc3C(=O)N1[C@@H]2c1cccc(Cl)c1	.	.	2%	0%	0%	3%
Cc1noc(C(=O)Nc2ccc(Cl)cc2)c1Cl	.	.	0%	-1%	5%	0%
Cc1ccc(NC(=O)c2ccc(CSc3nnc(C)s3)cc2)cc1	-5%	?	11%	1.1µM*	1.6µM*	1.5µM*
O=C(CSCc1ccc(Cl)cc1)Nc1ccc2c(c1)OCCO2	-8%	-15%	13%	19%	10%	24µM*
CC(C)(C)C(=O)OCc1nc(-c2ccc(F)cc2)cs1	.	.	18%	?	2.5µM*	1.3µM*
CCC(=O)Nc1ccc(Br)cn1	-2%	.	-3%	-3%	-8%	2%
CN1C(=O)/C(=C/c2ccc(OC(=O)c3ccco3)cc2)SC1=S	.	.	4%	4%	-1%	-1%
CCCCCC(=O)Nc1ccc(-c2csc(C)n2)cc1	-3%	?	3%	20%	?	15µM*
Cc1ccc(C(=O)NCC(=O)N2CCCCCCC2)cc1C	.	.	7%	15%	9%	-10%
CC(C)(C)C(=O)Nc1cccc(-c2nc3ccccc3c(=O)o2)c1	-1%	-3%	11%	?	?	15µM*
Clc1ccc(-c2cnc(Oc3ccccc3)nc2)cc1	-2%	14µM*	?	0.79µM*	2.8µM*	2.7µM*
CC(=O)c1ccccc1C(=O)N1CCCC(C(=O)c2ccc(C(F)(F)F)cc2)C1 (stereo unspecified)	.	.	?	23%	?	?
c1ccc(Nc2ccc(-n3ccnc3)nn2)cc1	-7%	7%	6%	-2%	2%	?
CCN(CC)S(=O)(=O)c1ccc(NC2=NS(=O)(=O)c3ccccc32)cc1	4%	9%	2%	-2%	0%	-1%
